Screening data deposited in PubChem by National Center for Advancing Translational Sciences (NCATS).
This is a sample that favours compounds with a hit; in the whole collection about 5.6% have one here.
PKM2 activator – PKM2 (human) enzyme activation; Potency, µM (series often up to 57.5 µM), for inactives: top-dose activation, usual class: activators; purified PKM2, Kinase-Glo ATP luminescence, activation; response scale: 0% is enzyme alone, no compound; hit rate 0.34% among 260,000; further: potency means the concentration at half of the fitted maximal effect; nearly all actives have a fitted effect of over 55% in size
Target sequence (P14618 whole entry, looked up): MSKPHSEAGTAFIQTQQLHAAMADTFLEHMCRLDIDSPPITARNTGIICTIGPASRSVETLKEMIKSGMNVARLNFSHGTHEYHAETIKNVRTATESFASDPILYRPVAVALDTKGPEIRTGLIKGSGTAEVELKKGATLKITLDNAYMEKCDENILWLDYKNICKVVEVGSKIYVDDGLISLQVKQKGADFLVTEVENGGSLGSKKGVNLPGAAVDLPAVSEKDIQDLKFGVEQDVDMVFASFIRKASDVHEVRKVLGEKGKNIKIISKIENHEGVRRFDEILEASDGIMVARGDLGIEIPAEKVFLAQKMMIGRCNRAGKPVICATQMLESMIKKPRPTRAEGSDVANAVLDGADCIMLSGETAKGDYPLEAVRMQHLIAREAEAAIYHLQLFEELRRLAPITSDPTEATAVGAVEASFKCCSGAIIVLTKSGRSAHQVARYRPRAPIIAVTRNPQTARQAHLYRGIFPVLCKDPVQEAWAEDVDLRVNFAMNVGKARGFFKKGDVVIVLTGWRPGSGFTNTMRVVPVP
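Purified hPK-M2 (>95% pure) converted ADP (0.1 mM final) to ATP with 0.5 mM PEP in 50 mM imidazole pH7.2, KCl, MgCl2, Tween 20, BSA; 1 h at room temperature. ATP detected by Kinase-Glo luminescence.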
Six1-Eya2 inh – Six1/Eya2 interaction inhibition. Q15475+O00167. hit rate 0.56% among 360,000. activity change, % (test concentration not listed). AlphaScreen GST-Six1/His-Eya2 binding, biochemical; hits give low values; in the data active means activity change below about -65%; inconclusive means mostly about -30% to -63%
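AlphaScreen with GST-Six1 and His-Eya2 (5X mix: 250 nM and 500 nM), glutathione donor and nickel acceptor beads; buffer 50 mM Tris pH 8.0, 300 mM NaCl, 1 mM TCEP; 1 h at 37 C in the dark.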
CtBP-E1A blk – blocks the CtBP interaction with E1A; AlphaScreen GST-E1A/His-CtBP binding, 1536-well; hits give low values; activity change, % (test concentration not listed); hit rate 0.49% among 340,000; AID 651724; in the data active means activity change below about -65%; inconclusive means mostly about -30% to -63%
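Steps: dispense buffer (Tris pH 8.0, NaCl 300 mM, TCEP 1 mM, BSA, Tween 20); add 5X protein mix (GST-E1A, His-CtBP, 125 nM each); pin 23 nL compound; 2 h at 37 °C, dark; add 5X beads (50 ug/mL); 1 h; read.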
Gal4-VP16 FLuc – counter-screen for ROR gamma inhibitors: Gal4-VP16 reporter. Drosophila S2 Gal4-VP16 UAS-luciferase, luminescence, 20 h. Potency, µM (highest dose often 53.6 µM), without a hit: top-dose activity, negative = inhibition, actives largely listed as inhibitors. hit rate 3.5% among 310,000;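 further: Gal4-VP16 expression switched on by copper sulfate through the metallothionein promoter; potency means the concentration at half of the fitted maximal effect; nearly all actives have a fitted effect of over 50% in size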
RORg inh – blocks mouse ROR gamma transcriptional activity; P51450; Drosophila S2 Gal4-RORgamma UAS-luciferase reporter, 20 h; Potency, µM (highest dose often 53.6 µM), for inactives: top-dose activity change, negative = inhibition, most hits filed as inhibitors; hit rate 5.4% among 310,000; AID 2551; further: potency means the concentration at half of the fitted maximal effect; nearly all actives have a fitted effect of over 60% in size
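In this cell-based reporter format, copper sulfate (700 uM final) drives Gal4–ROR gamma fusion expression from a metallothionein promoter in Drosophila Schneider cells; compounds preincubated 1 hr, reporter read after 20 hr at ambient temperature.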
Numbers without * were called inactive; ? = inconclusive; . = no result shown; [ ] = another dose, or the depositor's remark. Unless noted, the call rests on the fitted dose curve; in most records, active means well fitted curve in the direction sought with a large enough effect; inconclusive means small, poorly fitted or top-dose-only effect, or another doubt; inactive means no such curve, though single readings can be large; an effect the other way counts as inactive or inconclusive. On the % scale 0 is the no-effect control and ±100 the full control effect.

SMILES	PKM2 activator	Six1-Eya2 inh	CtBP-E1A blk	Gal4-VP16 FLuc	RORg inh
Cc1ccc2nc(-c3ccccn3)cc(C(=O)Nc3ccc(S(=O)(=O)N4CCOCC4)cc3)c2c1	-1.2%	-4.4	.	5.5%	-13.6%
COc1cccc2c1C(=O)CC1C2CCC2CC(=O)CCC21C (stereo not drawn)	.	7.7	3.4	.	.
O=C(CCc1ccccc1)NNC(=S)NCc1ccc(Cl)cc1	-11.0%	0.2	0.3	?	1.12µM*
FC(F)Oc1ccc(NC(=S)NC23CC4CC(CC(C4)C2)C3)cc1	-7.8%	0.2	-7.3	7.08µM*	0.794µM*
COc1ccc(CCNc2nc(-c3ccncc3)cs2)cc1OC	3.6%	-11.4	-20.3	-9.6%	5.5%
Cc1ccc(-c2csc(NC(=O)CSc3nc(C)cc(=O)[nH]3)n2)cc1	-6.3%	-9.1	-2.6	?	?
OCC1(Cc2cccc(C(F)(F)F)c2)CCN(Cc2cc3ccccc3o2)CC1	-4.8%	-9.4	-1.2	-17.0%	-19.2%
O=C(NCCS(=O)(=O)NCc1ccc2c(c1)OCO2)c1ccccc1	.	11.6	-4.1	.	.
CCOC(=O)C1(Cc2ccccc2)CCCN(C(=O)c2ccc(-n3ccnc3)cc2)C1 (stereo not drawn)	-1.2%	-1.9	-4.8	?	-44.2%
COC(=O)C1=C(C)NC(=S)NC1/C=C/c1ccccc1 (stereo not drawn)	-0.4%	-3.2	5.0	15.8µM*	6.31µM*
C/C(=N/NC(=O)C1COc2ccccc2O1)c1ccc(Br)s1 (stereo not drawn)	-0.6%	2.3	6.1	-21.3%	?
Cc1c(Cl)cccc1NC(=S)NCc1ccco1	-1.4%	-6.2	.	?	5.01µM*
Cc1cc(C(=O)COC(=O)c2ccc[nH]c2=O)c(C)n1-c1ccc(Br)cc1	2.0%	-1.0	-16.9	0.398µM*	-26.5%
CCCCOc1ccc(-c2c(C(=O)Nc3ccccc3)c(C)[nH]c(=S)c2C#N)cc1	11.8%	2.9	0.0	3.0%	-1.8%
C/C(=C\C(=O)c1ccc(Br)cc1)Nc1ccc(Cl)cc1	6.0%	-0.7	-0.8	11.2µM*	7.08µM*
CN1CCN(c2ccc(NC(=S)NC(=O)c3cccc4c(Cl)cccc34)cc2)CC1	0.9%	-5.4	-8.8	-13.1%	?
CCCCn1c(N)c(N(CC(C)C)C(=O)CSCC(=O)Nc2ccc(C)cc2)c(=O)[nH]c1=O	.	7.1	2.5	.	.
C=C(C)CNC(=S)N/N=C/c1c(F)cccc1F	0.8%	0.5	-3.4	6.31µM*	1.78µM*
Cc1ccc2nc(NC(=O)c3ccc(OCC4CCCO4)cc3)sc2c1 (stereo not drawn)	-0.5%	-1.1	-1.5	?	4.47µM*
COC(=O)c1cccc(NC(=S)NCCC2=CCCCC2)c1	-1.3%	-1.4	-0.5	?	3.16µM*
O=C(NCCN1CCOCC1)/C(=C/c1ccco1)NC(=O)c1ccccc1	-7.9%	9.0	-0.4	.	.
CNc1cncc(-c2cccc(NS(C)(=O)=O)c2)n1	.	?	-66.7*	.	.
O=C1C([N+](=O)[O-])=C(O)c2cccc3cccc1c23	.	.	.	17.8µM*	?
Cc1ccc(C(=O)C2=C(O)C(=O)N(Cc3ccco3)C2c2cccc(Cl)c2)o1 (stereo not drawn)	1.8%	8.0	0.4	6.2%	-33.1%
CC[C@H](C)[C@H](NC(N)=O)C(=O)Nc1ccccc1F	-11.6%	-7.2	9.2	10.5%	8.4%
SMILES	PKM2 activator	Six1-Eya2 inh	CtBP-E1A blk	Gal4-VP16 FLuc	RORg inh
N#Cc1cccc(CS(=O)(=O)c2nc3ccccc3s2)c1	.	.	.	-4.4%	-35.2%
Cc1cc(/C=N/NC(=O)Cn2c3ccccc3c(=O)c3ccccc32)c(C)n1-c1ccc(Cl)cc1	-6.3%	-2.1	-1.1	0.4%	-16.9%
Cc1ccc(S(=O)(=O)c2nnn(-c3cccc(F)c3)c2N)cc1	0.6%	-2.0	-1.6	?	?
COc1cccc(-n2cnnc2SC(C)C(=O)NC2CCCC2)c1 (stereo not drawn)	.	0.1	1.3	.	.
COc1ccc(O[C@H]2C=C[C@@H](c3ccccc3)O[C@@H]2CO/N=C(\C)CCC(=O)OC[C@H]2O[C@H](c3ccccc3)C=C[C@@H]2Oc2ccc(OC)cc2)cc1	-2.2%	.	.	-2.8%	6.2%
O=C(CNC(=O)c1cccnc1)N/N=C/c1ccc(O)cc1O	.	-71.6*	-86.3*	-24.3%	-34.3%
CCCCCc1nnc(NC(=O)NS(=O)(=O)c2ccc(C)cc2)s1	.	7.5	2.0	2.9%	-21.0%
S=c1[nH]nc(-c2ccc3ccccc3n2)n1Cc1ccccc1	-8.7%	2.4	1.2	5.62µM*	2.24µM*
CCC(=O)OCC(=O)C1(OC(=O)CC)[C@H](C)C[C@H]2[C@H]3[C@H]([C@@H](O)C[C@@]21C)[C@@]1(C)C=CC(=O)C=C1C[C@H]3Cl (stereo partly drawn)	.	-0.2	7.8	.	.
O=C(N/N=C\c1cn[nH]c1-c1ccccc1)c1ccc([N+](=O)[O-])cc1	1.3%	-14.0	-5.6	-4.0%	11.2µM*
COCCNc1nc(C)nc2c1nc(-c1ccccc1)n2CCN(C)C	-0.9%	.	.	-9.0%	-20.3%
Cc1occc1C(=O)N/N=C/c1ccccn1	-22.0%	-21.0	?	-26.1%	10µM*
CC(C)NC(=O)c1ccccc1NC(=O)/C=C/c1cccc([N+](=O)[O-])c1	7.6%	-2.5	-7.1	7.94µM*	?
Cc1cc(C)n(-c2nc3ccccc3c(=O)n2OCC#N)n1	.	0.9	-5.0	1µM*	0.501µM*
O=C(NNC(=O)C12CC3CC(CC(C3)C1)C2)c1ccccn1	-4.9%	-65.7*	-19.0	4.47µM*	0.501µM*
O=C(CNc1ccc(Cl)cc1)NNC(=S)NCc1ccccc1	-0.7%	2.2	3.7	?	10µM*
O=C(CNS(=O)(=O)c1ccc([N+](=O)[O-])cc1)N/N=C\c1ccc(O)cc1	.	1.2	.	8.4%	-0.6%
CNC(=S)N1N=C(c2ccc(C)cc2)CC1c1ccc(Cl)cc1 (stereo not drawn)	-2.3%	-3.5	-9.5	-1.7%	12.6µM*
CCCC1Cc2c(sc(NC(=S)NC(=O)c3ccccc3)c2C#N)CO1 (stereo not drawn)	-0.4%	.	.	?	4.47µM*
C=C(C)C1CCC(C)C(OC(C)=O)C1 (stereo not drawn)	.	.	.	1.3%	-2.2%
C=C(C)COc1ccc(-c2[nH]ncc2-c2ccc(OC)c(OC)c2)c(O)c1	12.3%	-25.5	-5.2	2.51µM*	1.78µM*
COc1ccc(C(=O)Nc2ccc(N3CCCC3)cc2)cc1OC	-12.4%[11.5 µM]	-13.1	-6.0	13.8%	?
Cc1nc2ccc(NS(=O)(=O)c3ccc4c(c3)OCCO4)cc2s1	19.7%	-1.8	14.4	8.91µM*	?
